Assay outcomes from PubChem BioAssay.
Only some compounds are listed: those with a hit (about 7.8% of all), similar ones and a draw of the others.
HCMV inh = human cytomegalovirus inhibition | AID 1259415 | HFF cells, HCMV-luciferase reporter, 72 h; active compounds read low | actives 4.5% (n = 410,000) | activity change, negative = inhibition, % at 57.5 µM; in the data active = activity change below about -60%; inconclusive = no clear call, values can overlap the other calls; inactive = above about -39%
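Compounds were evaluated in HFFs infected with an HCMV luciferase reporter virus (MOI 1 PFU/cell). Luciferase in lysates collected 72 h post infection served as the replication measure.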
HCV inhibitor = HCV inhibition; actives 3.4% (n = 340,000); Potency, µM (highest dose often 41.8 µM), inactives show at the top dose activity change, negative = inhibition, usual class: inhibitors; Huh7.5.1 HCVcc-Cre infection, luciferase reporter, 44 h; AID 651820; active = well fitted inhibition curve with a large enough effect; inconclusive = small, poorly fitted or top-dose-only effect, or another doubt; inactive = no such curve, though single readings can be large or run the other way; also: potency is read from the fitted curve at half-maximal effect
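Seed cells (1,000/well) for 4 h; treat with compound and infect with HCVcc-Cre, moi about 0.5. Incubate 44 h, then detect luciferase activity.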
Vaccinia Venus = inhibitors of vaccinia virus (Venus reporter). Vaccinia virus Venus reporter expression, fluorescence. Potency, µM (top dose mostly 36.5 µM), for inactives: at the top dose activity change, negative = inhibition, actives largely listed as inhibitors. actives 0.46% (n = 330,000); calls by dose curve; tested in A549 cells; also: potency is read from the fitted curve at half-maximal effect; nearly all actives have a fitted effect of over 30% in size
Marburg entry inh = blocks Marburg virus binding to or entry into cells | Marburg virus pseudotyped entry inhibition, cell reporter | Potency, µM (series often up to 37.8 µM), for the others: top-dose activity change, negative = inhibition, hits mostly inhibitors | actives 1.8% (n = 300,000) | AID 540276; calls by dose curve; tested in HEK293 cells; also: potency is read from the fitted curve at half-maximal effect
VACV mCherry inh = vaccinia inhibition (mCherry reporter); Vaccinia virus mCherry reporter infection, fluorescence; Potency, µM (titrated, usually from 36.5 µM), for the others: at the top dose activity change, negative = inhibition, actives largely listed as inhibitors; actives 0.63% (n = 310,000); AID 720579; calls by dose curve; tested in A549 cells; also: potency is read from the fitted curve at half-maximal effect; nearly all actives have a fitted effect of over 35% in size
LASV entry inh = blocks Lassa virus binding to or entry into cells | Potency, µM (top dose mostly 37.9 µM), inactives show at the top dose activity change, negative = inhibition, hits mostly inhibitors | AID 540256 | Lassa virus pseudotype entry inhibition, cell reporter | actives 1.2% (n = 300,000); calls by dose curve; tested in HEK293 cells; also: potency is read from the fitted curve at half-maximal effect; nearly all actives have a fitted effect of over 50% in size
* = called active by the depositor; [ ] = remark or other dose. % is scaled to controls: 0 for no effect and ±100 for the full control effect.

Screening Cc1cccc(NC(c2ccc(O)cc2)c2ccc3ccc(C)nc3c2O)n1 (stereo not drawn) returned HCMV inh -36.2, HCV inhibitor inconclusive, Marburg entry inh -1.7% and LASV entry inh 20.6µM*.
O=C(Nc1ccc(Cl)cn1)C1CCN(S(=O)(=O)c2cccs2)CC1 was read as HCMV inh -72.4* and HCV inhibitor 11.2µM*.
Screening CCOc1ncccc1C(=O)OCC(=O)Nc1ccc(-c2nc3ccc(C)cc3s2)cc1 returned HCMV inh -9.0, HCV inhibitor -25.3%, Vaccinia Venus inconclusive, Marburg entry inh 12.6µM*, VACV mCherry inh inconclusive and LASV entry inh inconclusive.
For CCc1nnc(NC(=O)c2nc(S(=O)(=O)Cc3ccccc3)ncc2Cl)s1 the results were HCMV inh -101.0*, HCV inhibitor inconclusive, Vaccinia Venus -5.8%, Marburg entry inh inconclusive, VACV mCherry inh inactive and LASV entry inh inconclusive.
Screening C=CCSc1nccc(-c2nn(-c3ccc(C)cc3)ccc2=O)n1 returned HCMV inh -17.4, HCV inhibitor inconclusive, Vaccinia Venus -8.3%, Marburg entry inh inconclusive, VACV mCherry inh -17.2% and LASV entry inh 3.16µM*.
For COc1ccc(NC(=O)COC(=O)c2c3c(nc4ccccc24)CCCC3)cc1 the results were HCMV inh -27.5, HCV inhibitor inconclusive, Vaccinia Venus -24.0%, Marburg entry inh inconclusive, VACV mCherry inh inconclusive and LASV entry inh inconclusive.
For Cc1nn(C)cc1/C=N/NC(=S)Nc1ccccc1 the results were HCMV inh 20.7, HCV inhibitor inconclusive, Marburg entry inh 7.3µM* and LASV entry inh -12.4%.
Screening COc1ccc(C2c3c(ncn(Cc4ccco4)c3=N)Oc3ccc4ccccc4c32)cc1 (stereo not drawn) returned HCMV inh 158.1, HCV inhibitor inconclusive, Vaccinia Venus -25.8%, Marburg entry inh inconclusive, VACV mCherry inh -15.3% and LASV entry inh inconclusive.
COc1cc(C)c(NC(=O)CN(C)C)cc1Nc1nc(Nc2cccc(F)c2C(N)=O)c2cc[nH]c2n1 was read as LASV entry inh 2.5µM*.
CCCCCCCC(=O)Nc1ccc(C(=O)N/N=C/c2cccc([N+](=O)[O-])c2)cc1 was read as HCMV inh -69.4*, HCV inhibitor inconclusive, Vaccinia Venus -3.1%, Marburg entry inh inconclusive, VACV mCherry inh -13.6% and LASV entry inh inconclusive.
`CN(C)c1ccc(Sc2ccc3nc(N)nc(N)c3c2)cc1` gave HCMV inh -92.1*, Vaccinia Venus 5.01µM* and VACV mCherry inh 4.47µM*.
For O=C(Nc1ccc(Cl)c(S(=O)(=O)N2CCOCC2)c1)c1cc2ccccc2oc1=O the results were HCMV inh 26.5, HCV inhibitor 16.1%, Vaccinia Venus -1.4%, Marburg entry inh 8.5%, VACV mCherry inh -1.5% and LASV entry inh 23.9%.
Screening Cc1ccc2nc(-c3ccc(SCC(=O)Nc4nc(C)cs4)nc3)[nH]c2c1 returned HCMV inh -34.1, HCV inhibitor -1.3%, Vaccinia Venus inconclusive, Marburg entry inh inconclusive, VACV mCherry inh inconclusive and LASV entry inh 14.4%.
N#Cc1ccc(C(=O)NCC(c2ccco2)N2CCCCC2)cc1 (stereo not drawn) was read as HCMV inh -28.5, HCV inhibitor -29.9%, Vaccinia Venus 16.6%, Marburg entry inh -2.5% and LASV entry inh 2.3%.
For Cc1ccc(S(=O)(=O)NCCSc2nnnn2-c2ccc(Cl)c(C(=O)O)c2)cc1 the results were HCMV inh 9.6, Vaccinia Venus -10.5%, Marburg entry inh inconclusive, VACV mCherry inh -0.7% and LASV entry inh 14.9%[46.1 µM].
Screening OCCN1CCN(Cc2ccc3c(c2)CN(Cc2cc4ccccc4o2)CCO3)CC1 returned Vaccinia Venus 2.1% and VACV mCherry inh -12.1%.
COC(=O)c1c(NC(=O)c2ccc(S(=O)(=O)N3CCCCC3)cc2)sc2c1CCN(C)C2 was read as HCMV inh -2.0, Vaccinia Venus -11.4%, VACV mCherry inh -15.8% and LASV entry inh -0.1%[46.1 µM].
For CC(C)CC(COCc1ccc(Cl)cc1)N1CCN(C(=O)c2ccc(Cl)cc2Cl)CCC1=O (stereo not drawn) the results were HCMV inh 1.9, HCV inhibitor inconclusive, Vaccinia Venus inconclusive, Marburg entry inh inconclusive, VACV mCherry inh -7.6% and LASV entry inh 14.6µM*.
For CC1=C(C(=O)O)N2C(=O)C(NC(=O)C(N)c3ccccc3)C2SC1 (stereo not drawn) the results were Vaccinia Venus -4.9% and VACV mCherry inh -11.6%.
`CCc1cc(OCCN(C)C)ccc1Cl` gave HCMV inh 20.7, HCV inhibitor 24.2%, Vaccinia Venus -6.6%, Marburg entry inh -5.9%[46.1 µM] and VACV mCherry inh -2.3%.
For CSc1nc(NCCCN(C)C)c2c3c(sc2n1)CN(C)CC3 the results were HCMV inh -9.6.
For Cc1cnc(-n2ncc(C(=O)NC(C)(C)CO)c2-c2cccs2)nc1-c1ccc(F)cc1 the results were Vaccinia Venus -0.1% and VACV mCherry inh -6.3%.
`O=C1CN=C(c2ccc(Br)cc2)c2c(sc3c2CCCC3)N1CCN1CCCCC1` gave HCMV inh -96.7* and HCV inhibitor -18.0%.
`CCCN1CCC(N2CCCC(C(=O)O)C2)CC1` (stereo not drawn) gave HCMV inh -60.5*, HCV inhibitor 3.5%, Vaccinia Venus 5.2%, Marburg entry inh 6.7%[14.2 µM], VACV mCherry inh -3.6% and LASV entry inh -18.1%.
Screening O=C(Nc1cc(C(F)(F)F)ccc1Cl)c1cnn(-c2ccccc2)c1-n1cccc1 returned HCMV inh -36.6, Vaccinia Venus -28.2%, VACV mCherry inh inconclusive and LASV entry inh -1.6%[46.1 µM].
`COc1ccc2ccccc2c1/C=N/NC(=O)c1sc(N)c(C#N)c1C` gave HCMV inh -27.5, HCV inhibitor inconclusive, Vaccinia Venus -5.0%, Marburg entry inh -9.0%, VACV mCherry inh -2.7% and LASV entry inh inconclusive.
COc1c(N2CCN[C@H](C)C2)c(F)cc2c(=O)c(C(=O)O)cn(C3CC3)c12 was read as HCV inhibitor 14.1%, Vaccinia Venus -7.0% and VACV mCherry inh -6.1%.
c1ccc(-n2nnnc2CN2CCOCC2)cc1 was read as HCMV inh -68.0* and HCV inhibitor 22.2%.
For CCCOc1cccc(-c2cc(C(=O)N/N=C/c3cccnc3)c3ccccc3n2)c1 the results were HCMV inh -83.2*, HCV inhibitor -12.6%, Vaccinia Venus -1.7%, Marburg entry inh inconclusive, VACV mCherry inh inactive and LASV entry inh inconclusive.
